In PubChem BioAssay one finds composite z-score, composite Z-score and z-score data, which are given here for six molecules.

Activity calls are given as the source filed them.

One test deals with Albumin (Bos taurus) (UniProt P02769). The test can be described thus: compounds binding labelled BSA control protein – biochemical, small-molecule microarray, Alexa647 label, 635/667 nm fluorescence, artefact control for SMM control protein annotation, profiling panel (AID 1118).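 Note: score merges 667 nm emission intensity and signal-to-noise per printed compound spot.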 The note with it: BSA-A647 binding, fluorescence 635 nm, higher = more signal.
Test [1] can be described thus: probe aXIP binding to arrayed compounds – biochemical, NeuroSMM set, 635/667 nm fluorescence, primary screen (AID 1119).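 Note: probe is the protein aXip251-270 applied at 1 µg/mL to compound-printed slides; binding of probe to printed compounds measured as 667 nm fluorescence plus signal to noise.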 The conditions noted are these: small-molecule microarray, higher = more signal, called active from +8 up or from −8 down.
A short description of test [2]: probe aNOTCH3 binding on compound microarray – biochemical, small-molecule microarray, 635/667 nm fluorescence, primary screen (AID 1120).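 Note: probe is a biotin-tagged antibody raised against NOTCH3 rather than NOTCH3 protein; score merges spot fluorescence near 667 nm with spot signal to noise.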 The note with it: higher = more signal.
Test [3] is described as follows: probe aNOTCH2 binding on compound microarray – biochemical, small-molecule microarray, 635/667 nm fluorescence, primary screen (AID 1121).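 Note: score merges feature fluorescence read at 667 nm with its signal to noise.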 The conditions noted are these: higher = more signal.
Test [4] deals with Carbonic anhydrase 2 (Homo sapiens) (UniProt P00918). Put plainly: compounds binding carbonic anhydrase 2 – biochemical, small-molecule microarray, Alexa647-labelled CAII, profiling panel (AID 1122). The conditions noted are these: CAII-A647 binding fluorescence, higher = more signal.
Test [5] in a line: COS7 lysate on small-molecule microarray, probe aHis, 635 nm (AID 1123).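 Note: z-score combines 667nm fluorescence intensity with signal-to-noise per printed compound spot.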 The conditions noted are these: COS7 cell lysate, fluorescence, higher = more signal.
Test [6] can be described thus: probe aLAP1 signal on lysate-treated microarray – cell lysate, small-molecule microarray, COS7 lysate, primary screen (AID 1124).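 Note: lysate comes from COS7 cells expressing LAP1 and is applied at 0.3 µg/mL; score merges spot fluorescence near 667 nm with signal-to-noise over triplicate slides.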 The conditions noted are these: probe aLAP1, fluorescence, higher = more signal.
The subject of another test is Sam68 (KHDRBS1). The test can be described thus: compounds binding KHDRBS1 protein – biochemical, small-molecule microarray, 635 nm fluorescence, primary screen (AID 1125).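 Note: score merges 667 nm channel intensity with signal to noise over triplicate slides.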 The note with it: higher = more signal.
The subject of test [7] is Chordin-like protein 2 (CHRDL2). Put plainly: compounds binding chordin-like 2 – biochemical, small-molecule microarray, 635 nm fluorescence, primary screen (AID 1126).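 Note: printed compound slides probed with Chrdl2 protein at 4 µg/mL for 1 h at 4 C; score merges 667 nm emission intensity with signal to noise over three replicate slides.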 The conditions noted are these: fluorescence 635 nm, higher = more signal.
Test [8] addresses Concanavalin-A (Canavalia ensiformis) (UniProt P02866). The test can be described thus: compounds binding concanavalin A lectin – biochemical, small-molecule microarray, Alexa647 label, 635 nm, artefact control for SMM control protein annotation, primary screen (AID 1127).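 Note: z combines 667 nm emission intensity with signal-to-noise across three replicate slides.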 The note with it: ConA-A647 binding fluorescence, higher = more signal.
A short description of test [9]: compounds binding Alexa647 anti-His antibody – biochemical, small-molecule microarray, 635 nm fluorescence, artefact control for SMM control protein annotation, primary screen (AID 1128).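 Note: score merges feature fluorescence with signal-to-noise for each printed compound spot.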 The note with it: higher = more signal.
Test [10] relates to Human papillomavirus type 1a E7 protein (residues 1-88). Put plainly: HPV1a E7 small-molecule binders, primary screen, biochemical, small-molecule microarray, residues 1-88, 635 nm (AID 1129). The note with it: small-molecule microarray binding, fluorescence 635 nm; higher = more signal.
Test [11] has as its target Focal adhesion kinase 1 (Homo sapiens) (UniProt Q05397). The test can be described thus: PTK2 protein binding on printed compound slides – biochemical, small-molecule microarray, 635/667 nm fluorescence, BSA, DTT, primary screen (AID 1130).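 Note: composite of spot emission at 667 nm and signal to noise over triplicate slides.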 The note with it: 635 nm fluorescence, higher = more signal.
Test [12] deals with Fibrinogen (Alexa647-labelled). The test can be described thus: Alexa647-fibrinogen binding to printed small molecules – biochemical, small-molecule microarray, 635/667 nm fluorescence, artefact control for SMM control-protein annotation, profiling panel (AID 1131).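 Note: z-score merges 667 nm fluorescence with per-spot signal-to-noise over triplicate slides.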 The note with it: fibrinogen-A647 binding fluorescence, higher = more signal.
The target of test [13] is Follistatin (Homo sapiens) (UniProt P19883). The test can be described thus: FST protein binding to printed compounds – biochemical, small-molecule microarray, 635/667 nm fluorescence, primary screen (AID 1132). The note with it: 635 nm fluorescence, higher = more signal.
Test [14] deals with Fibroblast growth factor 2 (Homo sapiens) (UniProt P09038). The test can be described thus: basic fibroblast growth factor binding to printed compounds – biochemical, small-molecule microarray, 635/667 nm fluorescence, primary screen (AID 1133). The conditions noted are these: FGF2, fluorescence 635/667, higher = more signal.
Test [15] can be described thus: JC-1 mitochondrial potential readout, lung cancer cells – cell-based, A549, JC-1 fluorescence, basal, 24 h, 100 nL, profiling panel (AID 1138).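 Note: A549 lung adenocarcinoma cells under basal conditions with no added stimulus; test concentration not given here.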 The note with it: higher = more signal.
The test system of another test is Lefty1. The test can be described thus: Lefty1 protein binding to printed compounds – biochemical, small-molecule microarray, 635/667 nm fluorescence, primary screen (AID 1139). The note with it: fluorescence 635/667, higher = more signal.
The subject of test [16] is wheat germ agglutinin (Triticum aestivum), Alexa647-labelled. Put plainly: Alexa647-WGA lectin binding to printed small molecules – biochemical, small-molecule microarray, 635/667 nm fluorescence, artefact control for SMM control-protein annotation, profiling panel (AID 1140).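 Note: score merges 667 nm feature emission with signal to noise over triplicate slides.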 The note with it: WGA-A647 binding, 635 nm fluorescence, higher = more signal.
In test [17] the target is Luciferin 4-monooxygenase (Photinus pyralis) (UniProt P08659). The test can be described thus: inhibition of purified Photinus pyralis luciferase – biochemical, luminescence, purified enzyme, 2006 set, primary screen (AID 1141).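 Note: cell-free assay with purified firefly luciferase at 100 ng per well in PBS; test concentration not given here.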 The conditions noted are these: purified firefly luciferase, SteadyGlo luminescence, 30 min; higher = more signal, called active from +8 up or from −8 down.
Luciferin 4-monooxygenase (Photinus pyralis), sequence (P08659 whole entry, looked up): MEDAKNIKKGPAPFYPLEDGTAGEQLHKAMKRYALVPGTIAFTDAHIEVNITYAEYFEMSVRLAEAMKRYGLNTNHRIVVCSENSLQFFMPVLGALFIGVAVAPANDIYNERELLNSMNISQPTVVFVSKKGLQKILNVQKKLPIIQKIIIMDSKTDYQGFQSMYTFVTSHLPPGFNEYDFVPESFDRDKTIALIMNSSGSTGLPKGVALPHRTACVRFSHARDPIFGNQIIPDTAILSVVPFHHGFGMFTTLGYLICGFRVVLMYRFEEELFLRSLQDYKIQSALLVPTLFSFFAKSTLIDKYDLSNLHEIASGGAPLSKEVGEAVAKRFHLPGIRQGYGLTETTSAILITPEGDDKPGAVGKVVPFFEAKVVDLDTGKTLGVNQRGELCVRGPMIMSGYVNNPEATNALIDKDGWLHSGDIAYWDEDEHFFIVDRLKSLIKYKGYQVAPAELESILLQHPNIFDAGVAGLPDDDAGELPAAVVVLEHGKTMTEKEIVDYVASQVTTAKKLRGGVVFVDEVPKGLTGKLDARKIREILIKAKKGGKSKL

Albumin (Bos taurus), sequence (P02769 whole entry, looked up): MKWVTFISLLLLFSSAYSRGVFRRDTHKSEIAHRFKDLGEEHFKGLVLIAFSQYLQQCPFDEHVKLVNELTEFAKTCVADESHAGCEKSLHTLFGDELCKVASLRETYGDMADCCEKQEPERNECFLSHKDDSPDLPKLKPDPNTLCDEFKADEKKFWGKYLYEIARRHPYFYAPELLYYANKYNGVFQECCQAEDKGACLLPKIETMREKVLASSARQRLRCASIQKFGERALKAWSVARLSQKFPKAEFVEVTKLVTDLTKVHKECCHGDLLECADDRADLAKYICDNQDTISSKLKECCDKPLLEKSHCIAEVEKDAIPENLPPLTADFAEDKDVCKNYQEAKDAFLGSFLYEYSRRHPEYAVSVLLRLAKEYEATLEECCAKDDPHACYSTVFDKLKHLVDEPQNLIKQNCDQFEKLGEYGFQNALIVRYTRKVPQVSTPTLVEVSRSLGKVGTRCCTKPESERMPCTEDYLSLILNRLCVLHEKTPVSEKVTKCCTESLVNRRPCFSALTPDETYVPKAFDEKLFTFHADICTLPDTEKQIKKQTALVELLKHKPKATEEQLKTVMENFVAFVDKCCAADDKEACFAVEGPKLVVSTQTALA
Fibroblast growth factor 2 (Homo sapiens), sequence (P09038 whole entry, looked up): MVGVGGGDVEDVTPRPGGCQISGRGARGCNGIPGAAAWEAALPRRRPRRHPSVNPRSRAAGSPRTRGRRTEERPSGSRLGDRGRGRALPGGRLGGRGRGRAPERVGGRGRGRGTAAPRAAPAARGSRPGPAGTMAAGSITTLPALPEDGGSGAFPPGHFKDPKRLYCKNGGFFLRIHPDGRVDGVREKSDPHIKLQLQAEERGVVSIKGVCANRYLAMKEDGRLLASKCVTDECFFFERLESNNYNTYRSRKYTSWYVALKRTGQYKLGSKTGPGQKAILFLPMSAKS
Follistatin (Homo sapiens), sequence (P19883 whole entry, looked up): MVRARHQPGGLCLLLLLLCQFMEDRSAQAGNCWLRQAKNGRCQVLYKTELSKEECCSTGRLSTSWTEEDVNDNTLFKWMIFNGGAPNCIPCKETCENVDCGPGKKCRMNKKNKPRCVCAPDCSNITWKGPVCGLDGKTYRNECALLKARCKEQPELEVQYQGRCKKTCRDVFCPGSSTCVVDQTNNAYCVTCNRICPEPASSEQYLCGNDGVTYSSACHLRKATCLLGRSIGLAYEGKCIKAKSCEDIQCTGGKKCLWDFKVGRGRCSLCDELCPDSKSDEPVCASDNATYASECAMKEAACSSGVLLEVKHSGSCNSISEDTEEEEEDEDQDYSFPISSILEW
Focal adhesion kinase 1 (Homo sapiens), sequence (Q05397 whole entry, looked up): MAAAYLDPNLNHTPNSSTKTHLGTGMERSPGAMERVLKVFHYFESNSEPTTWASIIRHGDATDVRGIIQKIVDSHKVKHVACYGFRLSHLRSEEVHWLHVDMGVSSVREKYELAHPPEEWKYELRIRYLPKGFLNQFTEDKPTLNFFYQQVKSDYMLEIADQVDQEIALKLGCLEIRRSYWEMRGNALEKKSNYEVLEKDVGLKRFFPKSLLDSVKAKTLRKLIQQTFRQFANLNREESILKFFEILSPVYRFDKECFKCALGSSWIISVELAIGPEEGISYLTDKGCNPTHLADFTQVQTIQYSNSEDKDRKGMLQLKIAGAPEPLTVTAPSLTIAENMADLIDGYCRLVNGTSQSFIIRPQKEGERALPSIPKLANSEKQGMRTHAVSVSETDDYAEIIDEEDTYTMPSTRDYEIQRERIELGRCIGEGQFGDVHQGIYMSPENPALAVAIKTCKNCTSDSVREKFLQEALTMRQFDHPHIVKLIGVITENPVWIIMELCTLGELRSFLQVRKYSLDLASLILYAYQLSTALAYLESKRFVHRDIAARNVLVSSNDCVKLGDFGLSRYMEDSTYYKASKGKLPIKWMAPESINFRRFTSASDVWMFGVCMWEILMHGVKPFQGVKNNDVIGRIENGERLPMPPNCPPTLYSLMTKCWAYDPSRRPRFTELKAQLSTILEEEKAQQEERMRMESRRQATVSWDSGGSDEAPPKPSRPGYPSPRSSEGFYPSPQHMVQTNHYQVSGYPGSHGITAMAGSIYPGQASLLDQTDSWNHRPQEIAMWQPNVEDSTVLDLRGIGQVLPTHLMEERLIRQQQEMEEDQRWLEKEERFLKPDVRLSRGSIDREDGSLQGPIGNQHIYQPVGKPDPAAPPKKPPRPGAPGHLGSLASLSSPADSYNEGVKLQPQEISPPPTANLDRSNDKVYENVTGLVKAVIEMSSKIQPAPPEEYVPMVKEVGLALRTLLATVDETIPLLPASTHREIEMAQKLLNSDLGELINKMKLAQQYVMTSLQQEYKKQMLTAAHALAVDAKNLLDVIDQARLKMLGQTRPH
Concanavalin-A (Canavalia ensiformis), sequence (P02866 whole entry, looked up): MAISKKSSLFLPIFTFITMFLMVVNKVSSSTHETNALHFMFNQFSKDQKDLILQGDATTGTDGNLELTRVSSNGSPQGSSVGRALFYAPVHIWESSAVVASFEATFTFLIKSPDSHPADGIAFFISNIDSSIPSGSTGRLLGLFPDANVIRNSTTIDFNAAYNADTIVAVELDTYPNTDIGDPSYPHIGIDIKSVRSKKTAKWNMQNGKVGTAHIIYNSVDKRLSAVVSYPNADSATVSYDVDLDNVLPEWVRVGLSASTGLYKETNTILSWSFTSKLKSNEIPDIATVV

Regarding `O=C/C=C/c1ccc(/C=C/c2ccccc2)cc1`, the composite z-score with Albumin (Bos taurus) was -0.435; in [2], -0.25; in test [3] it was -0.175; in test [4], -0.147; in test [5] it was -0.792; in [6], 0.103. Moreover, the composite z-score in the test with Sam68 (KHDRBS1) is -1.22; in [7] it was 0.95; in test [8], -0.342; in [9], 1.52; in [10], -0.483; in test [11], -0.313. The composite z-score was -1.86 in test [12]; 0.828 in [13]; 0.168 in test [14]; -0.134 in the test on Lefty1; 0.633 in [16]. For the same molecule, in test [1], the composite Z-score is -0.738 (inactive). Moreover, the z-score was 1.39 in test [15] and -3.83 (inactive) in [17].
Turning to `COc1ccc(C(=O)Nc2ccc(CN3C(=O)[C@]4(O[C@H](CCn5cc(CCO)nn5)[C@@H]([Si](C)(C)c5ccc(OC)cc5)[C@@H]4C)c4ccccc43)cc2)cc1`, the composite z-score was -0.343 with Albumin (Bos taurus); 0.391 in test [2]; -0.0649 in [3]; 0.697 in test [4]; 0.88 in test [5]; -0.153 in test [6]. In addition, the composite z-score in the test on Sam68 (KHDRBS1) turned out to be 1.32; in test [7] it was 0.276; in test [8], 1.15; in [9], 0.748; in test [10] it was 1.13; in [11], 0.203. Also, the composite z-score was 0.92 in test [12]; 0.867 in test [13]; 1.57 in test [14]; 0.426 in the test on Lefty1; 0.798 in test [16]. Further, the composite Z-score in test [1] was -0.213 (inactive). Moreover, the z-score was 1.14 in test [15] and -1.26 (inactive) in test [17].
With `C=CCC(OC(C)=O)[C@@H]1[C@@H](N(Cc2cc3ccccc3o2)C(=O)c2ccc(C)cc2)c2cc(OCCCO)ccc2N1C(=O)c1ccc2ccccc2n1` (stereo not given in full), the composite z-score with Albumin (Bos taurus) was 0.659; in test [2], -0.0984; in [3], -0.0037; in test [4] it was -0.135; in [5], 0.043; in [6], -0.348. Further, the composite z-score in the test on Sam68 (KHDRBS1) is 0.0268; in test [7], 0.194; in test [8], -0.304; in test [9] it was -0.88; in [10], -0.593; in [11], 0.178. In addition, the composite z-score in test [12] was -0.589; in [13], 0.573; in test [14], -0.0362; with Lefty1, -0.114; in test [16], -0.475. Besides, the composite Z-score in [1] is 0.0726 (inactive). Besides, the z-score was 1.57 in test [15] and -1.33 (inactive) in test [17].
For `N#Cc1ccc(NN2C(C(O)c3ccc(I)cc3)C=CC3C(=O)N(c4ccccc4)C(=O)C32)cc1` (stereo not given), the composite z-score with Albumin (Bos taurus) was 0.946; in [2], 0.212; in test [3], 0.139; in [4], 0.74; in [5], 2.21; in test [6], -0.809. The composite z-score in the test on Sam68 (KHDRBS1) was 1.29; in test [7], -0.389; in test [8] it was 1.12; in test [9], 1.33; in [10] it was 1.25; in test [11] it was 0.945. Further, the composite z-score in [12] was 0.945; in test [13], 0.402; in test [14], -0.194; with Lefty1, -0.491; in test [16], 1.3. For the same molecule, the composite Z-score in test [1] is 0.128 (inactive). Also, the z-score in [15] was 1.96; in [17] it was 0.628 (inactive).
As to `O=C(NCC(O)CO)[C@]1(Cc2ccccc2)N=C(c2ccc(OCCCO)cc2)O[C@@H]1c1ccccc1` (stereo not given in full), the composite z-score in the test with Albumin (Bos taurus) is 0.974; in test [2], 0.101; in test [3], 0.257; in test [4] it was 0.366; in [5], 3.43; in [6] it was 0.634. Moreover, the composite z-score was 1.03 with Sam68 (KHDRBS1); -1.93 in test [7]; 0.922 in [8]; 0.713 in [9]; 0.98 in test [10]; 0.774 in test [11]. Moreover, the composite z-score was 0.601 in [12]; 0.585 in [13]; -0.836 in test [14]; -1.42 in the test on Lefty1; 1.27 in test [16]. In addition, in test [1], the composite Z-score is 0.749 (inactive). The values for the z-score in test [15] and in test [17] were 0.571 and -1.37 (inactive), respectively.
For the molecule `CCC(=O)[C@]12O[C@@]3([C@@H]4C(=O)OCC[C@@H]41)N(Cc1ccccc1)C(C)=C(C(=O)OC)[C@@H](c1ccccc1)N3C2=O`, the composite z-score is 0.226 with Albumin (Bos taurus); -0.207 in test [2]; -0.164 in test [3]; 0.463 in test [4]; -0.859 in test [5]; -0.242 in test [6]. For the same molecule, the composite z-score in the test on Sam68 (KHDRBS1) is -1.07; in test [7] it was -0.334; in [8] it was -1.17; in test [9] it was -0.97; in [10] it was -2.31; in test [11], 0.0625. Also, the composite z-score in test [12] is -1.35; in [13] it was -0.65; in test [14], -0.715; in the test with Lefty1 it was 0.197; in [16] it was -0.803. In addition, in [1], the composite Z-score is -0.428 (inactive). Moreover, the results for the z-score in test [15] and in test [17] were 1.27 and -1.36 (inactive), respectively.
